Hit rate of the full screen: of about 340,000 compounds, about 6,900 (2%) were called active. The entries come from a sample that favours actives as a whole. Unmarked numbers belong to inactive results. Rule as the data show it: active = inhibition above about 30%; inactive = below that, where a call was filed.

Chain of D(2) dopamine receptor (Homo sapiens) (P14416 whole entry, looked up): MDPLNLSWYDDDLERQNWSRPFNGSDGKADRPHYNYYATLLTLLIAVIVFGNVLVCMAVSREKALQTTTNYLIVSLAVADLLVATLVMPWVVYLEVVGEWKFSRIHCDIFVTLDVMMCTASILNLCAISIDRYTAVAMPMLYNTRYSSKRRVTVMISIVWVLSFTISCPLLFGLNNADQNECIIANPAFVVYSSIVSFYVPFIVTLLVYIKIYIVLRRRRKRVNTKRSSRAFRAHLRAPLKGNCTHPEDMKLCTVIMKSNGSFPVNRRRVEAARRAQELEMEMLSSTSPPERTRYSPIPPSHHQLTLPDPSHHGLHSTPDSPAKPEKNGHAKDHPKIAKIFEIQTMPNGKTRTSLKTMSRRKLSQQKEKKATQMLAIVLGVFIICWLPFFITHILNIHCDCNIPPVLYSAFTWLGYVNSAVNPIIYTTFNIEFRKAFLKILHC

The assay has as its target D(2) dopamine receptor (Homo sapiens) (UniProt P14416). Briefly: HTS Assay for Allosteric Antagonists of the Human D2 Dopamine Receptor: Primary Screen for Antagonists. Also: 0% is about no effect. The following applies: HEK293 TREx D2 cells, calcium flux, dopamine EC80; at 10 µM; stronger effect = higher value. The text has this: NIH Chemical Genomics Center [NCGC] NIH Molecular Libraries Probe Centers Network [MLPCN] MLPCN Grant: NS064831-01 Assay Submitter (PI): David Sibley Dopamine receptors (DARs) are involved in the etiology and/or therapy of a number of neuropsychiatric and endocrine disorders. For instance, all receptor-based antiparkinsonian drugs work via stimulating the D2 DAR subtype whereas all FDA-approved antipsychotic agents are antagonists of this receptor. […] There are three different types of allosteric modulators that we are seeking, two of which will stimulate or augment receptor signaling, allosteric agonists and potentiators, while the third, allosteric antagonists, will attenuate receptor signaling. The present primary screening assay measures compound antagonism after an EC80 addition of dopamine by tracking calcium flux in a […], inducible Hek293 Trex D2 cell line.
Freshly passaged cells are plated in 1536 well black, clear bottom plates at a density of 4000 cells/well in 3 ul of complete media containing 1x tetracycline inducer. After an overnight incubation at 30 C in 5% CO2, cells are loaded with 2 ul of the no wash Calcium Assay Kit (ABD Bioquest) and incubated at room temperature for 30 to 90 minutes. Agonist read: A 10 cycle (1 second/cycle) baseline measurement is taken and then the FDSS online 1536 pintool delivers 23 nl of compound library (as well as dopamine controls) to the plate. The plate is measured for kinetically at 1 cycle/sec for 180 seconds. Following the 180 second read, 1 ul of an EC80 (negative modulation assay) is delivered by an onboard pipette head. Measurements are taken kinetically for an additional 180 seconds.
As usually defined, the inhibition is the drop in the measured response relative to a control, in per cent. Consider `Nc1c(N(Cc2ccco2)C(=O)c2cccc(F)c2)c(=O)[nH]c(=O)n1Cc1ccccc1`, for which the inhibition is 11.2%.

Regarding `CCCCNC(=O)Cn1nc(C)c(S(=O)(=O)N2CCOCC2)c1C`, the inhibition was 4.53%.

`COc1ccc(NC(=O)c2sc(N)nc2-c2ccccc2)cc1`: the inhibition was -6.34%.

Consider `COc1ccc(Cn2c(=S)[nH]c3cc(C(=O)NCCCN4CCOCC4)ccc3c2=O)cc1`, for which the inhibition was 35.6% (active).

Regarding `COCCNCCOCCOc1cccc(OC)c1`, the inhibition is -3.27%.

On to `NC(=O)CSc1c[nH]c2ccccc12`, for which the inhibition is -9.76%.

For the molecule `O=C(CCC1CCCN(C(=O)Cc2ccc(F)cc2)C1)N1CCN(c2ccccn2)CC1` (stereo not drawn), the inhibition was -9.86%.

With `CCOC(=O)N1CCN(C(=O)C2CCN(S(=O)(=O)c3cc(Cl)ccc3OCC)CC2)CC1`, the inhibition is -9.59%.

As for `CC(C)COc1ccc(C(=O)OCC(=O)NCCC2=CCCCC2)cc1`, the inhibition was 5.26%.

Turning to `Cc1ccc(CN2CCCOCCS2(=O)=O)cc1`, the inhibition is -5.42%.

Regarding `N#C[C@]1(S(=O)(=O)c2ccccc2)C[C@@H]2ON=C(c3cccc(Br)c3)[C@@H]2C1`, the inhibition was 41.5% (active).

`C/C(N)=C(/C#N)C(=O)COC(=O)CNS(=O)(=O)c1ccc(C)cc1`: the inhibition was 12.5%.

`Cc1cc(C(=O)NC2CCN(Cc3ccccc3)CC2)n[nH]1`: the inhibition is 74.1% (active).

Turning to `Cc1cc(C(=O)CCC(=O)NNC(=O)c2ccccc2O)c(C)s1`, the inhibition is 19.4%.

Regarding `CN(C)S(=O)(=O)c1cccc(NC(=S)NCc2ccc3c(c2)OCO3)c1`, the inhibition is 51.6% (active).

In the case of `CCOC(=O)C1CCCN(Cc2nc(N)nc(Nc3ccc(C)cc3)n2)C1` (stereo not drawn), the inhibition is 12.9%.

As for `O=C(COC(=O)c1c(Cl)cccc1Cl)Nc1cccc(S(=O)(=O)NC2=NCCCCC2)c1`, the inhibition is -9.77%.

For the molecule `COc1ccccc1CNC(=O)CCCN1C(=O)NC2(CCCC2)C1=O`, the inhibition is 0.109%.

As for `Cc1n[nH]c(=O)c2c(NC(=O)CSc3ccccc3F)oc(C)c12`, the inhibition is 0.909%.

As to `CNS(=O)(=O)c1cccc(C(=O)OCC(=O)N2c3ccccc3NC(=O)C2(C)C)c1`, the inhibition was -3.21%.

For the molecule `CCOC(=O)c1sc(NC(=O)C2CSC3(C)CCC(=O)N23)nc1C` (stereo not drawn), the inhibition was -25.8%.

With `COc1cc(C(=O)Nc2ncccc2C)ccc1OCC(=O)N1CCOCC1`, the inhibition was -21.1%.

For the molecule `COc1cc(C(C)=O)ccc1OC(C)C(=O)Nc1ccc(S(=O)(=O)N2CCCC2)cc1` (stereo not drawn), the inhibition was -10.1%.

As for `CC[C@H](C)C(=O)N[C@H]1CCCN1C(=O)/C=C/c1ccccc1`, the inhibition is 3.07%.

`CCCSc1nsc(N)n1`: the inhibition was -5.55%.

As to `COc1ccc(NC(=O)CSc2nc(C)cs2)cc1`, the inhibition was 7.3%.

Turning to `COC(=O)c1ccc(CN2CCC(CO)(Cc3ccc(OC)cc3)CC2)cc1`, the inhibition is 63.2% (active).

Consider `Cc1cc(=O)oc2cc(OCCC[n+]3ccccc3)ccc12`, for which the inhibition was 13.4%.

Regarding `CN(CC(=O)NC1CCCCC1)S(=O)(=O)c1ccc(Br)s1`, the inhibition was 3.02%.

With `CNC(=O)NC(=O)C(C)N1CCN(C/C=C/c2ccccc2)CC1` (stereo not drawn), the inhibition was 33.5% (active).

As for `Cc1ccc(-c2csc(NC(=O)C3=COCCO3)n2)cc1C`, the inhibition is 1.39%.

Turning to `CC(=O)N1c2ccc(S(=O)(=O)N(C)CC(=O)N(C)Cc3ccccc3)cc2CC1C` (stereo not drawn), the inhibition was 36.2% (active).

For `CN(CC(=O)NCCc1ccc(F)cc1)CC(=O)Nc1ccc(F)c(F)c1F`, the inhibition is -4.31%.

Turning to `COc1ccc(-c2sc3ccc(OC)cc3c2C#Cc2ccccn2)cc1`, the inhibition is -2.01%.

For the molecule `COc1ccc(C2CC(c3cccs3)=NN2C(=O)CSc2nnc(N)s2)cc1OC` (stereo not drawn), the inhibition is -3.75%.

Turning to `Cc1ccc(S(=O)(=O)N(C)CC(=O)NCC(c2ccc(F)cc2)N2CCOCC2)cc1` (stereo not drawn), the inhibition is 12.3%.

Take `N/C(=N\OC(=O)/C=C/c1ccccc1)c1ccc(Br)cc1`: the inhibition is -2.34%.

For `CC(OC(=O)c1ccc(S(=O)(=O)N2CCOCC2)cc1)c1ccccc1` (stereo not drawn), the inhibition was -6.07%.

As for `CCCn1nc(C(=O)NNC(=O)CCOc2ccccc2OCC)c2ccccc2c1=O`, the inhibition was 17.8%.

In the case of `COc1ccccc1C1=CC(=O)C[C@H](c2ccc(F)cc2)C1`, the inhibition was 4.4%.

Take `COc1cccc(-c2cc(C(=O)N3CCN(c4ccccc4OC)CC3)no2)c1`: the inhibition was 3.44%.

For the molecule `CC(=O)Nc1ccc(S(=O)(=O)N(CCc2ccccc2)CC(=O)N/N=C/c2ccc(C(=O)O)cc2)cc1`, the inhibition is 10.8%.

For `CCCCn1c(N)c(N(CC(C)C)C(=O)CSc2ccc([N+](=O)[O-])cc2)c(=O)[nH]c1=O`, the inhibition is 6.25%.

On to `CC(O)c1nc2c(c(=O)n(C)c(=O)n2C)n1C` (stereo not drawn), for which the inhibition was 0.261%.

`CCOc1ccccc1C1NC(=O)NC(C)=C1C(=O)OCc1ccco1` (stereo not drawn): the inhibition is -14.9%.

For the molecule `CCCCN(C(=O)C1=NN(c2cc(C)ccc2C)C(=O)CC1)c1c(N)n(CCC)c(=O)[nH]c1=O`, the inhibition was -7.61%.

Consider `CC(C)(c1ccccc1)c1ccc(OCCN2CCCC2)cc1`, for which the inhibition is 0.0464%.

Regarding `COc1ccccc1N1CCN(Cc2ccc(OC)c3ccccc23)CC1`, the inhibition was 72.3% (active).

As to `COc1ccc(C(=O)NCCc2ccc(S(N)(=O)=O)cc2)cc1OC`, the inhibition was 14%.

On to `Nc1nc(SC23CC4CC(CC(C4)C2)C3)ns1`, for which the inhibition was -8.79%.

`CC(=O)Nc1ccc(S(=O)(=O)N2CCC(C(=O)N[C@@H](Cc3ccccc3)C(=O)O)CC2)cc1`: the inhibition was -23.4%.

Consider `Cc1cccc(OCC(O)CN2CCN(S(=O)(=O)c3ccc(C)cc3C)CC2)c1` (stereo not drawn), for which the inhibition was -1.31%.

For the molecule `O=C(c1ccc(Cl)nc1)N1CCN(S(=O)(=O)c2ccc3c(c2)OCCO3)CC1`, the inhibition is -22.8%.

For the molecule `COc1cccc(CNC(=O)COC(=O)CN2C(=O)NC3(CCCCC3C)C2=O)c1` (stereo not drawn), the inhibition is 4.18%.

On to `COc1ccc(C(C)(C)C)cc1NC(=O)CCN1C(=O)C2CCCCC2C1=O` (stereo not drawn), for which the inhibition is 11.5%.

With `COc1ccc(C(=O)Oc2ccc(-c3nnco3)cc2)cc1S(=O)(=O)N1CCOCC1`, the inhibition is 14.7%.

With `O=C(CSc1nc(C2CC2)nc2ccccc12)Nc1ccc2c(c1)OCCO2`, the inhibition is 4.27%.

For the molecule `COc1ccc(CC2c3cc(OC)c(OC)cc3CC[N+]2(C)CCC(=O)OCCCCCOC(=O)CC[N+]2(C)CCc3cc(OC)c(OC)cc3C2Cc2ccc(OC)c(OC)c2)cc1OC` (stereo not drawn), the inhibition was 2.9%.

For the molecule `CC1CC(C)CN(C/C=C/c2ccccc2[N+](=O)[O-])C1` (stereo not drawn), the inhibition was 7.28%.

In the case of `Cc1nn(-c2ccccc2)c(Cl)c1C(=O)Nc1ccccc1`, the inhibition was -28.3%.

For the molecule `CCC(C)CCN1CCN=C1N(C)C` (stereo not drawn), the inhibition was -4.14%.

As to `CCC(C)N(C(=O)CSc1nnnn1-c1ccccc1OC)C1CCS(=O)(=O)C1` (stereo not drawn), the inhibition is -18.8%.

Regarding `O=C(Cn1[nH]c(=O)c2ccccc2c1=O)Nc1cccc(-c2nnc3n2CCCCC3)c1`, the inhibition is -20.7%.

On to `CCCCc1ccc(NC(=O)CN2C(=O)NC(Cc3ccccc3)C2=O)cc1` (stereo not drawn), for which the inhibition is 16.7%.

On to `CC(OC(=O)CN1C(=O)c2ccccc2C1=O)C(=O)c1ccccc1` (stereo not drawn), for which the inhibition is 10.6%.

Turning to `NS(=O)(=O)c1ccc(-c2ccc(/C=C3\SC(=O)NC3=O)o2)cc1`, the inhibition was 47.3% (active).

Consider `COc1cccc(OCC(O)CN2CCN(CCO)CC2)c1` (stereo not drawn), for which the inhibition was -3.18%.

For the molecule `CCCC(C)C(=O)OCC(=O)Nc1c(Br)cc(C)cc1Br` (stereo not drawn), the inhibition is 39.9% (active).

With `O=S(=O)(Nc1ccc2nc(N3CCOCC3)sc2c1)c1ccccc1`, the inhibition was -2.59%.

With `CC(C)c1ccc(C(=O)NCCCc2ccccc2)cc1`, the inhibition is -23.5%.

On to `CC(C)CN(C(=O)c1ccc2c(c1)OCO2)C1CCS(=O)(=O)C1` (stereo not drawn), for which the inhibition is -6.59%.

In the case of `CC(C)(C)C(=O)c1cnc(Nc2ccccc2)s1`, the inhibition was 32.1% (active).

Regarding `COc1ccccc1NC(=O)COC(=O)COc1ccccc1F`, the inhibition is -3.39%.

In the case of `CC(=C1C(=O)c2ccccc2C1=O)N1CCN(c2ccccn2)CC1`, the inhibition is 56.1% (active).

Consider `O=C(Nc1cccc(-c2cscn2)c1)C1CCN(Cc2ccsc2)CC1`, for which the inhibition was 48.1% (active).

On to `Cc1ccc(NC(=O)C(c2ccccc2)N2CCN(C(=O)c3ccco3)CC2)cc1` (stereo not drawn), for which the inhibition was -0.875%.

Take `O=S(=O)(c1ccccc1)c1nc(-c2ccccc2)oc1NCCCN1CCOCC1`: the inhibition is 47.7% (active).

Consider `CCS(=O)(=O)Nc1cccc(-c2cc(-c3ccccc3)c3cc(C)ccc3n2)c1`, for which the inhibition is 30.3% (active).

Turning to `CCC(=O)c1cc(F)ccc1OCC(=O)Nc1ccc2c(c1)OCCO2`, the inhibition was -15.9%.

As to `COc1ccc(C2CC(=O)NC(=O)C2)cc1`, the inhibition was -28.9%.

Turning to `COC(=O)Cc1[nH]n(-c2nc3ccccc3s2)c(=O)c1C(C)=Nc1ccc(OC)cc1`, the inhibition is 12.5%.

Take `CCN(CC(=O)Nc1cc(Cl)ccc1C)C(=O)Cn1c(=O)cnc2ccccc21`: the inhibition is 17.9%.

In the case of `COc1ccc(C(=O)NCc2ccc(Cl)cc2)cc1S(=O)(=O)N1CCCC1`, the inhibition was -28.1%.

On to `CCn1c(SCC(=O)Nc2nccs2)nnc1-c1ccco1`, for which the inhibition is 83% (active).

On to `COc1ccc(NC(=O)CN(C)C(=O)c2cc(C3CC3)nn2-c2ccccc2)cc1`, for which the inhibition is 39.5% (active).

Regarding `N#CCC(=O)Nc1ccc(C(=O)OCC(=O)Nc2sc3c(c2C#N)CCCC3)cc1`, the inhibition was -5.79%.

Regarding `COc1cc(CNCc2ccc(OC)c3ccccc23)cc(OC)c1OC`, the inhibition was 33% (active).

Take `COc1cc(CNCc2cccs2)cc(Br)c1OC`: the inhibition was -4.22%.

The values above are taken from PubChem BioAssay AID485344 (National Center for Advancing Translational Sciences (NCATS), 2010).
